Results filed as inconclusive are left out. A call without a number means that no potency is given here. Active and inactive are the calls of the source. Calls come from the whole dose curve; as a rule, active = well fitted curve in the direction sought with a large enough effect; inconclusive = small, poorly fitted or top-dose-only effect, or another doubt; inactive = no such curve, though single readings can be large; an effect the other way counts as inactive or inconclusive.
Potency is the fitted concentration of half-maximal effect.

One experiment can be described thus: NS1 protein of Zika virus - qHTS assay to identify small molecule inhibitors in human HEK 293 cells (AID 1347053). Note: nearly all actives have a fitted effect of over 55% in size. The settings on record: HEK293 ZIKV MR766 infection, NS1 TR-FRET, 24 h; series mostly up to 46.1 µM. Summed up: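 Read-out is a two-antibody TR-FRET for ZIKV NS1, normalized between uninfected cells and infected cells. Compound added 1 h before MR766 infection at MOI 0.5; human HEK 293 cells incubated 24 h, 37 C.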
(qHTS replaces the single test concentration by a dilution series.)
As to `O=C(O)c1ccccc1Nc1cc(Cl)ccc1C(=O)O`, the Potency entry was “inactive”.

As for `O=C1NCCN1CCN1CCC(c2cn(-c3ccc(F)cc3)c3ccc(Cl)cc23)CC1`, the Potency is 7.08 µM (active).

As to `COC(=O)c1cc(S(N)(=O)=O)ccc1OC`, the Potency result is “inactive”.

For the compound `C=CC[N+]1([C@H]2C[C@H]3[C@@H]4CC[C@H]5C[C@H](OC(C)=O)[C@@H](N6CCCCC6)C[C@]5(C)[C@H]4CC[C@]3(C)[C@H]2OC(=O)CC)CCCCC1`, the Potency entry is “inactive”.

For the compound `Nc1cc(C(F)(F)F)ccc1S`, the Potency result is “inactive”.

As to `Cc1ccc(/C=N/n2c(-c3ccccc3)csc2=S)cc1`, the Potency result is “inactive”.

Turning to `CCCCCCOC(=O)NC(=N)c1ccc(NCc2nc3cc(C(=O)N(CCC(=O)OCC)c4ccccn4)ccc3n2C)cc1`, the Potency result is “inactive”.

Turning to `CCC(C(=O)OCCN1CCOC(c2ccccc2)C1C)c1ccccc1` (centres undefined), the Potency result was “inactive”.

With `CCOC(=O)C(=O)CCc1ccccc1`, the Potency result is “inactive”.

In the case of `CCCCOC(=O)CCCCCCCCC(=O)OCCCC`, the Potency result was “inactive”.

As for `COc1ccc([C@@H]2Sc3ccccc3NC(=O)[C@@H]2O)cc1`, the Potency entry is “inactive”.

As for `CC(=O)O[C@@H]1C(=O)O[C@@H]2[C@H]1OC(=O)[C@@H]2OC(C)=O`, the Potency result was “inactive”.

With `O=c1[nH]sc2cc(Cl)ccc12`, the Potency entry is “inactive”.

Take `O=C(Nc1ccc(Cl)cc1)Nc1ccc(Cl)c(Cl)c1`: the Potency entry was “inactive”.

Consider `CC(=O)Oc1ccc(C2(c3ccc(OC(C)=O)cc3)Oc3ccccc3NC2=O)cc1`, for which the Potency entry is “inactive”.

As for `Cc1c(C)c2c(c(C)c1OC(=O)CCC(=O)OCCO)CC[C@@](C)(CCC[C@H](C)CCC[C@H](C)CCCC(C)C)O2`, the Potency result was “inactive”.

The next experiment can be described thus: qHTS of pediatric cancer cell lines to identify multiple opportunities for drug repurposing: Primary screen for TC32 cells (AID 1347089). Note: nearly all actives have a fitted effect of over 60% in size. The settings on record: TC32 Ewing sarcoma viability, CellTiter-Glo luminescence, 48 h; series mostly up to 45.8 µM. Summed up: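 In the primary qHTS, MIPE compounds were tested at 11 concentrations (0.78 nM to 46 µM) and NPC compounds at 8 (0.59 nM to 46 µM) on TC32 cells for 48 h. CellTiter-Glo luminescence gave viability.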
For `Cc1cc(OCCOCC[N+](C)(C)Cc2ccccc2)ccc1C(C)(C)CC(C)(C)C`, the Potency was 26.4 µM (active).

With `CCCCCOc1ccc(C2SC(=O)NC2=O)cc1OCC` (centres undefined), the Potency entry is “inactive”.

Regarding `CC(C)(C)C1CCC(CC2=C(O)c3ccccc3C(=O)C2=O)CC1` (centres undefined), the Potency result is “inactive”.

Consider `CC[C@@]1(O)C(=O)OCc2c1cc1n(c2=O)Cc2c-1nc1ccccc1c2/C=N/OC(C)(C)C`, for which the Potency was 0.0297 µM (active).

As to `CO[C@@H]1[C@@H](OC)[C@H](C)[C@@](O)(CC(=O)O)O[C@H]1[C@H](C)[C@H]1O[C@@]2(CC[C@@](C)([C@H]3CC[C@@](C)([C@@H]4O[C@@H]([C@H]5O[C@](C)(O)[C@H](C)C[C@@H]5C)C[C@@H]4OC4C[C@H](OC)[C@@H](OC)[C@H](C)O4)O3)O2)C[C@H](O)[C@H]1C` (some centres undefined), the Potency is 1.87 µM (active).

Regarding `CC[C@@H]([C@H](C)O)n1ncn(-c2ccc(N3CCN(c4ccc(OC[C@@H]5CO[C@@](Cn6cncn6)(c6ccc(F)cc6F)C5)cc4)CC3)cc2)c1=O`, the Potency result was “inactive”.

With `Cc1ccc(CCn2c3c(c4cc(Cl)ccc42)CN(C)CC3)cn1`, the Potency result is “inactive”.

Take `Cc1nc(N)nc(N)c1-c1ccc(Cl)c(Cl)c1`: the Potency is 0.47 µM (active).

Consider `CCCC(=O)O[C@]1(C(=O)CCl)[C@@H](C)C[C@H]2[C@@H]3CCC4=CC(=O)C=C[C@]4(C)[C@@]3(F)C(=O)C[C@@]21C`, for which the Potency result was “inactive”.

For the compound `CCCCCC(=O)O[C@]1(C(C)=O)CC[C@H]2[C@@H]3CCC4=CC(=O)CC[C@]4(C)[C@H]3CC[C@@]21C`, the Potency result was “inactive”.

As for `OC1(c2ccc(Cl)c(C(F)(F)F)c2)CCN(CCCC(c2ccc(F)cc2)c2ccc(F)cc2)CC1`, the Potency was 16.7 µM (active).

`CCOC(=O)C1=C(C)NC(C)=C(C(=O)OCC)C1c1ccccc1/C=C/C(=O)OC(C)(C)C`: the Potency result was “inactive”.

As for `O=C1OC2(c3ccccc31)c1cc(I)c(O)c(I)c1Oc1c2cc(I)c(O)c1I`, the Potency result is “inactive”.

Source of the values: PubChem BioAssay (NCATS).
